Records with an inconclusive call do not appear. The source made the active and inactive calls. Calls follow the shape of the dose curve; as a rule, active = well fitted curve in the direction sought with a large enough effect; inconclusive = small, poorly fitted or top-dose-only effect, or another doubt; inactive = no such curve, though single readings can be large; an effect the other way counts as inactive or inconclusive.

Assay [1] is described as follows: qHTS of pediatric cancer cell lines to identify multiple opportunities for drug repurposing: Primary screen for DAOY cells (AID 1347090). Also: nearly all actives have a fitted effect of over 55% in size. Also: potency is read from the fitted curve at half-maximal effect. In outline: (§1)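 Cell viability, CellTiter-Glo luminescence; 500-1,000 cells/well, 8- or 11-point titration, 48 h compound exposure at 37 degrees C, 5% CO2. Controls: DMSO neutral, bortezomib 2.3 µM final as positive.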
The nature of assay [2]: qHTS of pediatric cancer cell lines to identify multiple opportunities for drug repurposing: Primary screen for A673 cells (AID 1347092). Also: nearly all actives have a fitted effect of over 45% in size. Also: potency is read from the fitted curve at half-maximal effect. In outline: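 48 h compound exposure, A673, 500-1,000 cells/well, 37 degrees C/5% CO2. MIPE: 11-point, 0.78 nM-46 µM; NPC: 8-point, 0.59 nM-46 µM (final). Readout CellTiter-Glo luminescence after 15 min RT.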
The nature of assay [3]: qHTS of pediatric cancer cell lines to identify multiple opportunities for drug repurposing: Primary screen for SK-N-MC cells (AID 1347093). Also: potency is read from the fitted curve at half-maximal effect. In outline: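 Metabolically active cells were quantified by ATP-dependent luminescence (CellTiter-Glo, 15 min at room temperature) following 48 h treatment. Cells had been plated at 500-1,000 per well and settled for 5 h beforehand.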

The nature of assay [4]: qHTS of pediatric cancer cell lines to identify multiple opportunities for drug repurposing: Primary screen for BT-37 cells (AID 1347094). Also: potency is read from the fitted curve at half-maximal effect. In outline: (§2)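 Viability was measured as metabolically active cells after 48 hours of treatment, read by CellTiter-Glo luminescence. Compounds were tested at multiple final concentrations, giving concentration-response curves.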
Assay [5] in a line: qHTS of pediatric cancer cell lines to identify multiple opportunities for drug repurposing: Primary screen for NB-EBc1 cells (AID 1347095). Also: potency is read from the fitted curve at half-maximal effect. Put shortly:
as §2

Assay [6] can be described thus: qHTS of pediatric cancer cell lines to identify multiple opportunities for drug repurposing: Primary screen for U-2 OS cells (AID 1347096). Also: nearly all actives have a fitted effect of over 50% in size. Also: potency is read from the fitted curve at half-maximal effect. Put shortly:
(§3)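 Cells (500-1,000/well) rested 5 h, then received compounds for 48 h; metabolically active cells were measured by CellTiter-Glo luminescence. Final concentrations spanned up to 46 µM (MIPE, 11-point) or 0.59 nM-46 µM (NPC, 8-point) in primary screens, 11-point in follow-ups.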

Assay [7] in a line: qHTS of pediatric cancer cell lines to identify multiple opportunities for drug repurposing: Primary screen for Saos-2 cells (AID 1347097). Also: nearly all actives have a fitted effect of over 40% in size. Also: potency is read from the fitted curve at half-maximal effect. In outline:
as §2

Assay [8] in a line: qHTS of pediatric cancer cell lines to identify multiple opportunities for drug repurposing: Primary screen for SK-N-SH cells (AID 1347098). Also: nearly all actives have a fitted effect of over 65% in size. Also: potency is read from the fitted curve at half-maximal effect. In outline:
as §3

Assay [9] can be described thus: qHTS of pediatric cancer cell lines to identify multiple opportunities for drug repurposing: Primary screen for NB1643 cells (AID 1347099). Also: nearly all actives have a fitted effect of over 50% in size. Also: potency is read from the fitted curve at half-maximal effect. Put shortly:
as §2

Assay [10] can be described thus: qHTS of pediatric cancer cell lines to identify multiple opportunities for drug repurposing: Primary screen for LAN-5 cells (AID 1347100). Also: potency is read from the fitted curve at half-maximal effect. In outline: as §3
Assay [11] can be described thus: qHTS of pediatric cancer cell lines to identify multiple opportunities for drug repurposing: Primary screen for BT-12 cells (AID 1347101). Also: nearly all actives have a fitted effect of over 25% in size. In outline:
as §3

Assay [12] can be described thus: qHTS of pediatric cancer cell lines to identify multiple opportunities for drug repurposing: Primary screen for Rh18 cells (AID 1347102). Also: nearly all actives have a fitted effect of over 65% in size. In outline: as §3
Assay [13] in a line: qHTS of pediatric cancer cell lines to identify multiple opportunities for drug repurposing: Primary screen for OHS-50 cells (AID 1347103). Also: nearly all actives have a fitted effect of over 40% in size. Also: potency is read from the fitted curve at half-maximal effect. Put shortly: as §3
Assay [14] can be described thus: qHTS of pediatric cancer cell lines to identify multiple opportunities for drug repurposing: Primary screen for RD cells (AID 1347104). Also: nearly all actives have a fitted effect of over 55% in size. Also: potency is read from the fitted curve at half-maximal effect. Put shortly:
as §2

Assay [15] in a line: qHTS of pediatric cancer cell lines to identify multiple opportunities for drug repurposing: Primary screen for MG 63 (6-TG R) cells (AID 1347105). Also: nearly all actives have a fitted effect of over 50% in size. Also: potency is read from the fitted curve at half-maximal effect. Put shortly:
as §2

Assay [16] can be described thus: qHTS of pediatric cancer cell lines to identify multiple opportunities for drug repurposing: Primary screen for Rh30 cells (AID 1347107). Also: series mostly up to about 46 µM; nearly all actives have a fitted effect of over 75% in size. Put shortly: as §3
Assay [17] in a line: qHTS of pediatric cancer cell lines to identify multiple opportunities for drug repurposing: Primary screen for SJ-GBM2 cells (AID 1347091). Also: potency is read from the fitted curve at half-maximal effect. In outline:
as §1

A short description of assay [18]: qHTS of pediatric cancer cell lines to identify multiple opportunities for drug repurposing: Primary screen for control Hh wild type fibroblast cells (AID 1347106).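 Also: series mostly up to about 46 µM; a drop in luminescence marks cytotoxicity and a rise apparent proliferation; nearly all actives have a fitted effect of over 55% in size.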 In outline: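 Viability after 48 h compound treatment at 37C, 500-1,000 cells/well, read as ATP luminescence with CellTiter-Glo. Primary screens used 11-point (MIPE, 0.78 nM-46 µM) or 8-point (NPC, 0.59 nM-46 µM) final concentrations; follow-up screens used 11-point dilutions.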

Assay [19] in a line: qHTS of pediatric cancer cell lines to identify multiple opportunities for drug repurposing: Primary screen for Rh41 cells (AID 1347108). Also: nearly all actives have a fitted effect of over 70% in size. Also: potency is read from the fitted curve at half-maximal effect. Put shortly:
as §2

Take `CC(NCCc1ccc(O)cc1)C(O)c1ccc(O)cc1` (stereo not drawn): the Potency result in assay [1], in assay [2], in [3], in [4], in assay [5] and in assay [6] was “inactive” each time. In addition, the Potency entry in assay [7], in [8], in assay [9], in [10], in assay [11] and in assay [12] was “inactive” throughout. Also, the Potency result in assay [13], in assay [14], in [15] and in assay [16] was “inactive” throughout.
`O=c1cc(-c2ccc(O)c(O)c2)oc2cc(O)cc(O)c12`: the Potency entry in [1], in assay [17], in assay [4], in assay [6], in assay [7] and in assay [10] was “inactive” each time. The Potency result in assay [11], in [12], in assay [14], in assay [15], in assay [18] and in [16] was “inactive” in each case.
In the case of `CCN(CCO)CCCOc1ccc2c(Nc3cc(CC(=O)Nc4cccc(F)c4)[nH]n3)ncnc2c1`, the Potency entry in assay [1], in assay [6], in assay [11], in assay [12], in assay [14] and in assay [15] was “inactive” each time. For the same compound, the Potency result in [18] and in assay [16] was “inactive” throughout. In addition, the Potency in assay [17] was 0.166 µM (active); in [3], 0.209 µM (active); in [10] it was 0.0372 µM (active).
As for `CN(C)CCOc1ccc(C(=C(CCCl)c2ccccc2)c2ccccc2)cc1`, the Potency entry in assay [1], in assay [2], in [3], in assay [4], in [6] and in assay [8] was “inactive” in each case. Besides, the Potency entry in [9], in [10], in assay [11], in assay [12], in assay [14] and in [15] was “inactive” throughout. Besides, the Potency result in assay [18], in [16] and in assay [19] was “inactive” each time.
With `NC(=O)c1ccc(N(C(N)=O)c2c(F)cccc2F)nc1-c1ccc(F)cc1F`, in assay [1], the Potency was 14.8 µM (active). Moreover, the Potency entry in assay [17], in [4], in assay [5], in assay [6], in [7] and in assay [9] was “inactive” throughout. Besides, the Potency result in assay [11], in [12], in assay [14], in assay [15], in assay [18] and in assay [16] was “inactive” in each case.
In the case of `CC(C)(C)c1nc(-c2cccc(NS(=O)(=O)c3c(F)cccc3F)c2F)c(-c2ccnc(N)n2)s1`, the Potency in assay [1] and in assay [9] was 18.7 µM (active) each time. The Potency entry in [17], in [4], in [5], in assay [7], in [10] and in assay [11] was “inactive” throughout. The Potency result in assay [12], in assay [13] and in assay [15] was “inactive” throughout.
Take `NS(=O)(=O)c1cc(Cl)c(Cl)c(S(N)(=O)=O)c1`: the Potency result in assay [1], in assay [2], in assay [3], in assay [4], in assay [5] and in assay [6] was “inactive” each time. Also, the Potency result in assay [7], in [8], in assay [11], in assay [13], in assay [14] and in assay [15] was “inactive” throughout. Also, the Potency result in assay [16] and in assay [19] was “inactive” in each case.
Consider `CC(C)n1c(C=C[C@H](O)C[C@H](O)CC(=O)O)c(-c2ccc(F)cc2)c2ccccc21`, for which the Potency was 1.87 µM (active) in assay [1]; 9.35 µM (active) in assay [17]; 11.8 µM (active) in [3]; 19.3 µM (active) in [4]; 14.8 µM (active) in assay [6]; 1.87 µM (active) in [7]. Also, the Potency is 6.81 µM (active) in assay [8], 4.32 µM (active) in assay [13] and 1.48 µM (active) in [15]. The Potency result in assay [10], in assay [16] and in assay [19] was “inactive” throughout.
As for `Cc1ccc(NC(=O)c2cccc(N(C)C)c2)cc1NC(=O)c1ccc(O)cc1`, the Potency result in assay [1], in [12] and in assay [13] was “inactive” each time. The Potency is 0.148 µM (active) in assay [2]; 0.187 µM (active) in [3]; 3.85 µM (active) in [4]; 11.8 µM (active) in assay [5]; 15.2 µM (active) in assay [8]; 0.332 µM (active) in assay [9]. Also, the Potency in assay [10] was 2.96 µM (active); in assay [14] it was 2.64 µM (active); in assay [19], 2.96 µM (active).
As for `N#Cc1c(N(CC(=O)O)CC(=O)O)sc(C(=O)O)c1CC(=O)O`, the Potency result in [1], in [2], in assay [3], in assay [4], in assay [5] and in assay [6] was “inactive” throughout. The Potency entry in [7], in assay [9], in [10], in assay [11], in [12] and in assay [13] was “inactive” in each case. Besides, the Potency result in assay [14], in assay [15], in [18], in assay [16] and in assay [19] was “inactive” throughout.

Values taken from PubChem BioAssay (NCATS).
